A selection: hits, their analogues and other compounds. The true share with any hit is near 2.8%.
KDM5B inh: KDM5B demethylase inhibition | AID 1347165 | Q9UGL1 | Potency, µM (doses to about 57.7 µM), actives largely listed as inhibitors | KDM5B demethylase, FDH-coupled NADH fluorescence (FDH is formaldehyde dehydrogenase) | 220,000 compounds, 2.6% hits; also: potency is read from the fitted curve at half-maximal effect; 0% is about no effect; nearly all actives have a fitted effect of over 70% in size
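Inhibition is measured as reduced NADH fluorescence generation from FDH coupling to formaldehyde release. Truncated KDM5BΔAP at 200 nM final acts on H3K4me3 peptide (12.5 µM in substrate mix) in pH 7.5 HEPES buffer with Tween-20, 30 min, room temperature.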
IP6K1 inh: inhibitors of human IP6K1; AID 1645851; 140,000 compounds, 0.81% hits; Q92551; IP6K1 kinase, ADP-Glo luminescence, 2 h; hits give low values; activity change, % (series mostly up to about 58 µM); in the data active = activity change below about -25%; also: % is scaled to controls: 0 for no effect and ±100 for the full control effect
Target sequence (Q92551 whole entry, looked up): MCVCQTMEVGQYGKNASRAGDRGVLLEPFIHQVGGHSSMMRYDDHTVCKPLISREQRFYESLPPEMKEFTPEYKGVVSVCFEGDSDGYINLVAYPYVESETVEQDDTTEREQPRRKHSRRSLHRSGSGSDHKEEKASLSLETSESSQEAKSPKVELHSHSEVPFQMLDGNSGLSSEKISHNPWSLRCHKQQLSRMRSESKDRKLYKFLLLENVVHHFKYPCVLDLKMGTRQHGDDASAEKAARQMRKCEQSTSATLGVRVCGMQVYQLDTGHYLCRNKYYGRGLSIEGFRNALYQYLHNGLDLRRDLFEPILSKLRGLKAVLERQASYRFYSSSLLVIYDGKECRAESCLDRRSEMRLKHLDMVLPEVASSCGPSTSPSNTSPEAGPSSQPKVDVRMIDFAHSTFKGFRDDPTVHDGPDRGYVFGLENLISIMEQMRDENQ
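ADP-Glo luminescence measures ADP made by human IP6K1 during a 2 h RT reaction with ATP/IP6 (mix at 1.3 mM/130 uM); top library doses 57.5 and 19.1 uM final.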
IP6K1 conf: human IP6K1 inhibition, confirmatory. shares compounds with IP6K1 inh. recombinant IP6K1 kinase, ADP-Glo luminescence, 2 h. Potency, µM (doses to about 49 µM), inactives show at the top dose activity change, negative = inhibition, most hits filed as inhibitors. 1,200 compounds, 13% hits. AID 1645852; also: potency is read from the fitted curve at half-maximal effect; % is scaled to controls: 0 for no effect and ±100 for the full control effect; nearly all actives have a fitted effect of over 65% in size
* marks the source's active call; other numbers are inactive results; i = inactive; ? = inconclusive; / = no result shown; ! = repeats disagree; [ ] = dose if it differs, or a comment. Unless noted, calls follow the shape of the dose curve; as a rule, active = well fitted inhibition curve with a large enough effect; inconclusive = small, poorly fitted or top-dose-only effect; inactive = no such curve, though single readings can be large or run the other way.

SMILES	KDM5B inh	IP6K1 inh	IP6K1 conf
O=C(NC1CC(=O)N(Cc2cccc(F)c2)C1)c1ccccn1 (stereo not drawn)	i	7	/
CC(C)C(NC(=O)c1cccc(C#N)c1)C(=O)N1CCN(c2ccccn2)CC1 (stereo not drawn)	?	8	/
CC(C)C(=O)Nc1cccc(C(=O)Nc2nnc(C(F)(F)F)s2)c1	i[11.5 µM]	-29*	-11%
CCN1CCN(C(=O)Cn2c(C)ccc(NC(=O)Nc3ccc(C)cc3)c2=O)CC1	?	-7	/
O=C(CSc1nc2c(cnn2-c2ccc(F)cc2)c(=O)[nH]1)Nc1ccc(Br)cc1	i	-28*	-1%
O=C(NCc1cccs1)c1ccc2c(c1)sc1nc(-c3ccccc3)cn12	?	-25*	?
O=C(c1cccs1)N1CCC(O)(c2ccccc2)[C@H](N2CCCC2)C1 (stereo partly drawn)	?	33	/
COc1cc(NC(=O)Cn2c(=O)nc(-c3ccccc3F)c3cc(Cl)ccc32)cc(OC)c1	i	-28*	?
O=C(c1ccccc1)N1CCCN(c2ccnc3ccnn23)CC1	/	-26*	13%
O=C(NNC(=O)c1ccccc1OCCOc1ccccc1)c1cccc(F)c1	i	/	/
COc1ccc(NC(=O)c2ccc3c(c2)C2(CCN(C)C2)CN3CC2CC2)cc1 (stereo not drawn)	?	14	/
CCN(CC)c1ccc(C(=O)NCc2nnc3ccc(-c4ccc(C)cc4)nn23)cc1	i	-9	/
NC(=O)N/N=C/c1ccc([N+](=O)[O-])o1	/	-50*!	-1%[92.2 µM]
COc1ccc(Cl)cc1-c1ccc2c(c1)C(=O)N1CCN(C(=O)[C@@H](O)c3ccccc3)C[C@H]1C(=O)N2	?	1	/
Cc1ccc(C2Cn3nnc(C(=O)N4CCC(C(=O)NC5CCC(C)CC5)CC4)c3CO2)cc1 (stereo not drawn)	i	-30*	-10%
CCc1ccc(CN(Cc2ccco2)c2cnc(S(C)(=O)=O)nc2C(=O)Nc2ccc(C)c(Cl)c2)cc1	i	-13	/
COCc1nn2c(=O)c(NC(=O)c3ccccc3)cnc2s1	i	/	/
CN(Cc1cccs1)c1cc(C2CC(O)C2)ncn1 (stereo not drawn)	i	0	/
O=C(Cc1ccc2ccccc2c1)Nc1cc(Cl)ccc1C(=O)O	i	/	/
CCOc1ccccc1N1CC(c2nc3ccccc3n2CCCOc2ccc(OC)cc2)CC1=O (stereo not drawn)	i	-27*	6%
CCOc1ccccc1Nc1nc2ccccc2nc1NS(=O)(=O)c1ccc(F)cc1	i	/	/
CCCc1ccc2oc(C(=O)NCCc3nncn3CC)c(C)c2c1	?	-10	/
COc1ccc(CN(Cc2ccco2)c2cnc(S(C)(=O)=O)nc2C(=O)Nc2ccc(C)cc2C)cc1	i	-26*	-3%
COc1ccc(C2=NS(=O)(=O)N(C)C(C(=O)NCc3ccccc3)=C2)cc1OC	i	-26*	-12%
CCOCC1(C)COc2ccc(C(=O)Nc3cccc(Cl)c3)cc2N1 (stereo not drawn)	?	13	/
SMILES	KDM5B inh	IP6K1 inh	IP6K1 conf
Cc1nc2cnccn2c1C(=O)NCc1cccc(F)c1	/	-4	/
O=C(NC1CCCN(c2ccnc3ccnn23)C1)c1ccccc1 (stereo not drawn)	/	1	/
COc1cccc(N2CCN(C(=O)CCC[C@H]3NC[C@@H]4C[C@H]3CN(Cc3ccccc3)C4)CC2)c1	25µM*	-26*	1%
CCc1ccc(S(=O)(=O)c2cnc(SCC(=O)Nc3ccc(OC)cc3OC)[nH]c2=O)cc1	?	-28*	?
CCCNc1nc(-c2ccc(O)c(C(N)=O)c2)cs1	i	/	/
CCC(O)c1cc2n(n1)CCN(C(=O)CCn1cnc3ccccc3c1=O)C2 (stereo not drawn)	i	14	/
CN(C)c1ccc(CN2CCC[C@H]2c2nc(-c3ccnc(N4CCC(C(N)=O)CC4)c3)no2)cc1	?	21	/
CCn1c2c(c(=O)n3ncc(C(=O)Nc4ccc(C(=O)OC)cc4)c13)CN(Cc1ccc(OC)cc1)CC2	?	-35*	-6%
Cc1ccc(OCCCN)cc1	i	/	/
Nc1nc(Nc2ccc(S(N)(=O)=O)cc2)nn1C(=O)c1c(F)cccc1F	/	-35*	?
O=C1CO[C@H]2CN(c3ncccn3)C[C@H]2N1CC1CCCCC1	35µM*	-27*	-12%
CN(C)c1ccc(-c2cc(-c3ccc(=O)[nH]c3)c3cncn3c2)cc1	?	0	-14%
Cc1ccc(NC(=O)Cn2ccn3nc(-c4ccccc4)c(CO)c3c2=O)cc1	i	12	/
Cc1cc(C(C)Nc2ccccc2C(=O)O)c2nc(N3CCOCC3)cc(=O)n2c1 (stereo not drawn)	/	1	-11%
CSc1ccc(CCNC(=O)c2cnc3c(C)cccn3c2=O)cc1	i	-29*	-21%
CN(C)CC(=O)N1Cc2ccccc2CC2(CCCN(CC3CCNCC3)C2)C1 (stereo not drawn)	?	12	/
Cc1c(C)n(C)c2ccc(C(=O)N3CCN(c4ccccc4)CC3)cc12	i	-27*	-17%

Bioassay records deposited in PubChem BioAssay by National Center for Advancing Translational Sciences (NCATS).
